# Sampled rows, rich in hits. Any-hit rate of the full collection: about 4.6%.
# TIM10 inh = growth inhibitors of TIM10 yeast strain | 330,000 compounds, 1.4% hits | inhibition, % at 10 µM | S. cerevisiae TIM10 strain growth, BacTiter-Glo luminescence, 24 h;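 active = inhibition of 40% or more at the single tested concentration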;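 also: wild-type TIM10 isogenic control strain grown at permissive 25 °C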
# V-ATPase pHluor = yeast V-ATPase proton transport regulation by pHLuorin. S. cerevisiae, pHLuorin cytosolic pH fluorescence. response, % at 10 µM. 350,000 compounds, 0.37% hits. AID 504577; in the data active = response mostly above about 7.3%, no sharp cut-off; inactive = mostly below about 5.4%; also: actives read high
# SKKanGAS inh = blocks kanamycin growth of S. pyogenes SKKanGAS strain; BacTiter-Glo, 6 h; inhibition, % at 7.5 µM; 300,000 compounds, 1.3% hits; AID 1662;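 active = mean replicate score, as percent of positive control median, at least 50; inconclusive = mean below 50 but one replicate at or above 50; inactive = mean and every replicate below 50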;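 also: strain carries kanamycin resistance gene driven by streptokinase promoter and grows in 40 µg/ml kanamycin; loss of luminescence reflects streptokinase promoter inhibition or plain growth inhibition; 0% = median of DMSO wells and 100% = positive control at its reference dose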
# tim10-1 inh = growth inhibitors of tim10-1 mutant yeast. 330,000 compounds, 2.2% hits. inhibition, % at 20 µM. AID 463190. S. cerevisiae tim10-1 ts strain growth, BacTiter-Glo, 24 h;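 active = inhibition of at least 40%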;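 also: mutant grown at 25 °C; 0% = DMSO wells with yeast and 100% = wells holding no yeast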
# PfHsp90 set2 = growth inhibition of yeast expressing Plasmodium Hsp90. inhibition, % at 9.4 µM. 310,000 compounds, 0.32% hits. S. cerevisiae expressing PfHsp90, BacTiter-Glo ATP, 48 h; yeast lacking PDR1 and PDR3 efflux regulators. AID 504621;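 active = every replicate shows inhibition above about 80%, whatever the replicate mean, limit read from the data; inconclusive = mean inhibition reaches the set limit but some replicate falls short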;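 also: 0% = DMSO neutral controls and 100% = 20 µM radicicol positive controls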
# tim23-1 inh = tim23-1 yeast growth inhibition | S. cerevisiae tim23-1 growth, BacTiter-Glo luminescence, 24 h | inhibition, % at 20 µM | 330,000 compounds, 1.3% hits;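 active = growth inhibition of the mutant yeast at or above 50%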;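 also: temperature-sensitive mutant grown at 25 °C; plate controls were DMSO-treated mutant yeast for no effect and medium wells lacking yeast for full effect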
# tim10-1 conf = tim10-1 yeast growth inhibition, confirmed; S. cerevisiae tim10-1 ts strain growth, BacTiter-Glo, 24 h; inhibition, % at 20 µM; shares compounds with tim10-1 inh; 7,400 compounds, 56% hits; AID 463213;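 active = inhibition of yeast growth at or above a set limit in either of two repeat tests at 20 µM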;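 also: tim10-1 mutant grown at permissive 25 °C to find synthetic lethal compounds; 0% = DMSO yeast wells and 100% = medium wells without yeast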
# tim10 confirm = TIM10 yeast growth inhibition, confirmed | inhibition, % at 10 µM | 4,600 compounds, 63% hits | AID 463215 | S. cerevisiae tim10 strain growth, BacTiter-Glo luminescence, 24 h | shares compounds with TIM10 inh;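 active = inhibition of yeast growth at or above a set limit in either of two replicates at 10 µM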;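 also: this counterscreen used the strain with wild-type TIM10; 0% = yeast with DMSO and 100% = medium wells lacking yeast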
# Numbers without * were called inactive; ? = inconclusive; nt = no result given.
SMILES,TIM10 inh,V-ATPase pHluor,SKKanGAS inh,tim10-1 inh,PfHsp90 set2,tim23-1 inh,tim10-1 conf,others
CCN1/C(=C/c2ccc3cc(C)ccc3[n+]2CC)Sc2ccccc21,66*,4,nt,65*,92*,35,45*,tim10 confirm=75*
Cn1c(=O)c(=O)n(C)c2cc(N3CCOCC3)c(NS(=O)(=O)c3ccc(Br)cc3)cc21,16,0,0,11,-11,15,nt,
N#CC1(C#N)CC(C=O)=C(N)C1(C#N)CC(=O)C12CC3CC(CC(C3)C1)C2 (stereo not drawn),48*,1,9,40*,22,48,48*,tim10 confirm=40*
Cc1ccc(NC(=O)C2CCN(S(=O)(=O)c3ccc4c(c3)CCCC(=O)N4)CC2)c(Br)c1,-4,5,-3,-10,5,-9,nt,
O=c1oc(-c2ccccc2)cc(Cl)c1Cl,76*,-34,4,81*,117*,22,86*,tim10 confirm=78*
CCC(C)(C)NC(=O)C1CCN(c2nc(OC)nc(OC)n2)CC1,1,0,3,-2,-21,-1,nt,
Cc1onc(-c2ccccc2Cl)c1C(=O)O/N=C(\N)c1ccc([N+](=O)[O-])o1,44*,-3,5,49*,-11,39,28,tim10 confirm=44*
COc1ccccc1C(=O)Nc1ccc(S(=O)(=O)N2CCCCC2c2cccnc2)cc1 (stereo not drawn),63*,-2,-1,64*,-40,38,70*,tim10 confirm=78*
CN(C)CCCN(C(=O)c1ccc(S(=O)(=O)N2CCc3ccccc3C2)cc1)c1nc2ccc(F)cc2s1,57*,0,18,59*,nt,30,36*,tim10 confirm=45*
C[C@H]1CC[C@H]2C(=O)N3[C@H](c4ccccc4Br)[C@@H](C)CC[C@H]3C(=O)N2[C@@H]1c1ccccc1Br,44*,nt,11,41*,nt,47,33*,tim10 confirm=41*
Cc1ccccc1SC1CCN(Cc2nc(C3CC3)no2)CC1,22,2,-3,37,31,8,nt,
FC(F)Sc1ccc(NC(=S)NCC2CCCCC2)cc1,69*,-3,25,71*,-1,48,60*,tim10 confirm=60*
CN1C(=O)/C(=C/c2cccc(Cl)c2)Sc2ccc(C(=O)N3CCOCC3)cc21,10,-2,?,8,-21,11,nt,
Clc1ccc(N2CCN(c3ccnc(Cl)n3)CC2)cc1,12,0,0,11,-9,14,nt,
CC1CC1C(=O)OCC(=O)N(C)c1c(N)n(Cc2ccccc2)c(=O)[nH]c1=O (stereo not drawn),-10,-7,-8,-13,37,-18,nt,
O=C(CN1CCCCC1)N1CCCc2c1c(=O)oc1ccc(OCc3ccccc3)cc21,20,-1,-2,32,nt,11,nt,
CC(C)(C)NC(=S)NC(=O)C12CCC3CC(CC(C3)C1)C2,49*,1,16,44*,-3,34,32*,tim10 confirm=36*
COc1ccc(-n2nnnc2SCC(=O)NC(=O)Nc2ccc3c(c2)OCCO3)cc1,-14,0,nt,-3,-3,-13,nt,
CCCCCCC(=O)O,7,-1,nt,10,6,4,nt,
Cc1cccn2cc(-c3ccc(S(=O)(=O)N4CCCCC4)cc3)nc12,48*,0,-7,62*,8,45,70*,tim10 confirm=63*
Cc1ccc2nc(N3CCN(Cc4nnnn4Cc4ccccc4)CC3)c(C#N)cc2c1,51*,-2,14,58*,-41,32,54*,tim10 confirm=-14
Cc1ccnc(Nc2nc(-c3c(C)nc4sccn34)cs2)c1,45*,-1,5,44*,-12,11,13,tim10 confirm=32*
O=C(Cn1sc2ccccc2c1=O)Nc1ccccc1,nt,-2,nt,nt,nt,nt,nt,
O=C(NC(=S)N1CCN(c2ccc(C(F)(F)F)cc2[N+](=O)[O-])CC1)c1cccs1,40*,-3,87*,44*,2,47,21,tim10 confirm=9
COc1ccc(-c2oc(NC(=O)CCl)c(C#N)c2-c2ccc(OC)cc2)cc1,34,0,?,33,13,42,nt,
SMILES,TIM10 inh,V-ATPase pHluor,SKKanGAS inh,tim10-1 inh,PfHsp90 set2,tim23-1 inh,tim10-1 conf,others
CCn1nccc1C(=O)Nc1cc(Cl)cc(Cl)c1,35,-4,-2,41*,14,41,24,
O=[N+]([O-])c1cccnc1N1CCC(c2cc(-c3ccc(Cl)cc3)n[nH]2)CC1,49*,0,73*,43*,57,14,37*,tim10 confirm=46*
COc1ccc(OC)c(NC(=O)Nc2nnc(N3CCCCC3C)s2)c1 (stereo not drawn),28,-2,3,24,22,29,nt,
Cc1cc2ncn(-c3ncnc4sc5c(c34)CCC(C)C5)c2cc1C (stereo not drawn),52*,1,3,50*,-50,47,45*,tim10 confirm=45*
COc1ccc(/C=C2\SC(=S)N(CC(=O)NC3C=CS(=O)(=O)C3)C2=O)cc1 (stereo not drawn),6,2,-6,-12,-27,8,nt,
COc1ccc(/C=C/C(=O)C23CC4CC(CC(C4)C2)C3)cc1CN1CCOCC1,46*,4,3,46*,12,38,38*,tim10 confirm=36*
Cn1c(/C=C/c2ccc([N+](=O)[O-])o2)nc2ccccc2c1=O,77*,2,48,77*,98*,-3,58*,tim10 confirm=-20
COc1ccc(C2CC2/C(=N/OC(=O)c2cccs2)c2ccccc2)cc1 (stereo not drawn),63*,3,-10,63*,-14,45,59*,tim10 confirm=64*
CC(C)OCCCn1c(=S)[nH]c2ncccc2c1=O,9,-2,-1,22,7,16,nt,
CCCN1C(=O)/C(=C/c2ccncc2)SC1=S,53*,-5,-2,45*,-1,46,24,tim10 confirm=-17
C/C(=N\NC(=O)CNc1cccc(C(F)(F)F)c1)c1ccc(Br)cc1,12,1,-13,27,10,12,nt,
CCS(=O)(=O)NCCc1cc2c(OC)ccc(OC)c2[nH]c1=O,3,3,3,10,-19,11,nt,
Cc1ccc(N=C2C(=O)Nc3c(C)cccc32)cc1,1,-1,-3,2,-16,-6,nt,
Nc1cccc(C#Cc2ccc3c(=O)c4ccccc4oc3c2)c1,-5,0,nt,-5,-42,-5,nt,
COc1cc2c(cc1OC)C(COc1ccc(F)cc1)NCC2 (stereo not drawn),45*,-5,-10,43*,4,33,36*,tim10 confirm=42*
CN1CCN(C(=O)c2ccc(CSc3ccc(Cl)cc3)cc2)CC1,8,-4,4,10,-8,8,nt,
O=C(Nc1cccc(Cl)c1)c1ccc2c(c1)OCCO2,60*,3,-8,50*,27,50,40*,tim10 confirm=71*
COc1ccc(OC)c(-c2[nH]nc3c2C(c2ccco2)C(C#N)=C(N)O3)c1 (stereo not drawn),16,1,2,24,-7,29,nt,
